Source: PubChem
TDP1 inh: qHTS Assay for Inhibitors of Tyrosyl-DNA Phosphodiesterase (TDP1). recombinant TDP1, AlphaScreen DNA substrate cleavage. Potency, µM (doses to about 130 µM), without a hit: at the highest dose activity change, negative = inhibition, most hits filed as inhibitors. 0.28% of 350,000 active. AID 485290, 2010; note: potency is the fitted concentration of half-maximal effect; % is set by controls: 0 for no effect and ±100 for the full control effect; nearly all actives have a fitted effect of over 40% in size
Target sequence (Q9NUW8 whole entry, looked up): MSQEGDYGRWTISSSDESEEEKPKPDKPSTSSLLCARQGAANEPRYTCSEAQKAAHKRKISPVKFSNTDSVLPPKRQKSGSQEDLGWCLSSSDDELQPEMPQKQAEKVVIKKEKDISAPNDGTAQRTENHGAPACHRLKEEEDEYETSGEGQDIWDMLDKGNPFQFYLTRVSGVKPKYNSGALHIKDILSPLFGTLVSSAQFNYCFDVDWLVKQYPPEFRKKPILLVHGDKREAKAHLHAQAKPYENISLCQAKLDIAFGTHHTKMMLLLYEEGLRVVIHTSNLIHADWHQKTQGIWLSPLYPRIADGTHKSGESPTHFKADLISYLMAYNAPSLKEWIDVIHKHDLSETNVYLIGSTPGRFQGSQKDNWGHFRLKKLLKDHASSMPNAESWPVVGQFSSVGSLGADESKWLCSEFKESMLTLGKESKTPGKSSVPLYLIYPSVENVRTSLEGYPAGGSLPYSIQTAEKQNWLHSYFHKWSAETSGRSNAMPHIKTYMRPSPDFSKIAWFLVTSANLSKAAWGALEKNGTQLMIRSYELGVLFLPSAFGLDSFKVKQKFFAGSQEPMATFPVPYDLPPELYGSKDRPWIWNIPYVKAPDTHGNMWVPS
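Steps: enzyme plus compound, 15 min RT; add biotin/phosphotyrosine-FITC oligonucleotide (15 nM final), react 5 min; add donor/acceptor beads (10 ug/ml final), 10 min; read AlphaScreen. Tdp1 at 1 nM final.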
TDP1 cell noCPT: qHTS for Inhibitors of human tyrosyl-DNA phosphodiesterase 1 (TDP1): qHTS in cells in absence of CPT. AID 686978, 2013. DT40 Tdp1-/- hTDP1 cells, no CPT, ATP luminescence, 48 h. 15% of 420,000 active. Potency, µM (titrated, usually from 46.2 µM), for inactives: top-dose activity change, negative = growth inhibition, usual class: inhibitors; note: potency is the fitted concentration of half-maximal effect; % is set by controls: 0 for no effect and ±100 for the full control effect; nearly all actives have a fitted effect of over 55% in size
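Chicken DT40 Tdp1-/- cells stably complemented with human TDP1 were seeded at 400 cells/well with DMSO in place of 20 nM camptothecin. After compound pinning, cells grew at least 48 hr at 37 °C; viability read by CellTiter-Glo luminescence.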
TDP1 cell CPT: qHTS for Inhibitors of human tyrosyl-DNA phosphodiesterase 1 (TDP1): qHTS in cells in presence of CPT | Potency, µM (series often up to 46.2 µM), without a hit: top-dose activity change, negative = growth inhibition, hits mostly inhibitors | chicken DT40 Tdp1-/-;hTDP1 cells + 20 nM CPT, ATP luminescence, 48 h | AID 686979, 2013 | 12% of 420,000 active; note: potency is the fitted concentration of half-maximal effect; % is set by controls: 0 for no effect and ±100 for the full control effect; nearly all actives have a fitted effect of over 55% in size
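Cell growth measured by CellTiter-Glo luminescence after a minimum 48 h, 37 C compound exposure with 20 nM CPT in Tdp1-knockout DT40 cells stably expressing hTDP1, seeded 400/well; qHTS titration format.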
TGFb SMAD3 inh: qHTS for Inhibitors of TGF-b; HepG2 CAGA-GFP TGF-b/SMAD3 reporter, GFP fluorescence, 18 h; TGF-beta stimulated, 500 pg/mL final; Potency, µM (titrated, usually from 46.1 µM), inactives show at the highest dose activity, negative = inhibition, usual class: inhibitors; 1.2% of 410,000 active; note: potency is the fitted concentration of half-maximal effect; % is set by controls: 0 for no effect and ±100 for the full control effect; nearly all actives have a fitted effect of over 65% in size
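Per well, imaged GFP fluorescence of HEPG2 CAGA-GFP cells gives the signal; cells get compound, then TGF-beta (500 pg/mL final), 18 h at 37 degrees C; %Activity versus -TGF-beta and +DMSO controls.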
IL1B secr inh: qHTS for Inhibitors of Inflammasome Signaling: IL-1-beta AlphaLISA Primary Screen; 4.7% of 360,000 active; THP-1 LPS/ATP IL-1B secretion, AlphaLISA, 16 h; hits give low values; activity change, % at 57.5 µM; AID 743279, 2014; in the data active = activity change below about -50%; inconclusive = mostly about -30% to -49%; note: % is set by controls: 0 for no effect and ±100 for the full control effect
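THP-1 cells pretreated 1 hr with compounds (up to 57.5 uM final), then stimulated with LPS (250 ng/mL final) plus ATP (1.25 mM final); secreted IL-1B measured by AlphaLISA after 16 hr, decreased signal indicating inhibition.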
HepG2 viability: qHTS for Inhibitors of TGF-b: Cytotox Counterscreen. 0.76% of 410,000 active. HepG2 CAGA-GFP viability, ATP luminescence, 18 h. AID 588856, 2011. Potency, µM (series often up to 46.1 µM), inactives show at the top dose activity change, negative = cytotoxicity, most hits filed as cytotoxic; note: potency is the fitted concentration of half-maximal effect
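HepG2 CAGA-GFP cells (1000/well, DMEM with 1% FBS) received compound, then TGF-beta at 500 pg/mL final, and were incubated 18 hours at 37 degrees C. Viability was read by CellTiter-Glo luminescence. Media-only wells were set as complete cell-killing and DMSO as no toxicity.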
* marks the source's active call; other numbers are inactive results. Sampled rows, rich in hits. Any-hit rate of the full collection: about 18%. Unless noted, calls come from the whole dose curve; as a rule, active = well fitted curve in the direction sought with a large enough effect; inconclusive = small, poorly fitted or top-dose-only effect, or another doubt; inactive = no such curve, though single readings can be large; an effect the other way counts as inactive or inconclusive.

Screening C[C@@H]1CN([C@@H](C)CO)S(=O)(=O)c2ccc(Br)cc2O[C@H]1CN(C)Cc1ccncc1 returned TDP1 cell noCPT inconclusive, TDP1 cell CPT inconclusive, TGFb SMAD3 inh 8.5%, IL1B secr inh -27.0 and HepG2 viability -18.0%.
`COC(=O)c1scc(C)c1N1C(=O)c2ccccc2C1=O` gave TDP1 inh 0.0%, TDP1 cell noCPT -0.5%, TDP1 cell CPT -2.7%, TGFb SMAD3 inh 17.1%, IL1B secr inh 34.2 and HepG2 viability -18.5%.
Screening Cc1ccc(Cn2c(C3CCCN3c3nc(-c4ccc(F)cc4)cs3)nc3cc(C(F)(F)F)ccc32)cc1 (stereo unspecified) returned TDP1 cell noCPT 20.6µM*, TDP1 cell CPT 18.4µM*, TGFb SMAD3 inh -1.2%, IL1B secr inh 23.9 and HepG2 viability -28.9%.
CC(CC(=O)N1CCN(c2cccc(Cl)c2)CC1)S(=O)(=O)c1ccc2c(c1)NC(=O)CO2 (stereo unspecified) was read as TDP1 inh 3.1%, TDP1 cell noCPT 2.31µM*, TDP1 cell CPT 4.11µM*, TGFb SMAD3 inh -2.5%, IL1B secr inh -13.7 and HepG2 viability -2.3%.
For CCOCCOc1cccc(C(=O)NC(c2ccccc2)c2ccccc2)c1 the results were TDP1 inh 2.8%, TDP1 cell noCPT -21.2%, TDP1 cell CPT -4.4%, TGFb SMAD3 inh -0.5%, IL1B secr inh -5.0 and HepG2 viability -9.4%.
OC1(c2cccs2)CN(c2ccc(Br)cc2)C2=[N+]1CCCS2 (stereo unspecified) was read as TDP1 inh -4.8%, TDP1 cell noCPT 14.6µM*, TDP1 cell CPT inconclusive, TGFb SMAD3 inh inconclusive, IL1B secr inh inconclusive and HepG2 viability -17.8%.
For CCc1nn(CC(=O)N2CCCCC2)c(=O)c2cc3sc(C)cc3n12 the results were TDP1 inh -1.0%, TDP1 cell noCPT -19.3%, TDP1 cell CPT -14.1% and HepG2 viability 5.0%.
`Cc1nnc(-c2cccc(Br)c2)c2cn(-c3ccccc3Cl)nc12` gave TDP1 inh -1.5%, TDP1 cell noCPT inconclusive, TDP1 cell CPT 23.1µM*, TGFb SMAD3 inh -9.1%, IL1B secr inh inconclusive and HepG2 viability -24.1%.
Screening Cc1cc(N/N=C/c2ccccc2)nc(N2CCOCC2)n1 returned TDP1 cell noCPT -5.2%, TDP1 cell CPT 1.0%, TGFb SMAD3 inh 6.6%, IL1B secr inh -23.3 and HepG2 viability -30.1%.
Screening COc1ccc(CN(C)Cc2nc3scc(-c4ccccc4)c3c(=O)[nH]2)cc1OC returned TDP1 inh 8.5%, TDP1 cell noCPT 6.51µM*, TDP1 cell CPT 13µM*, TGFb SMAD3 inh inconclusive, IL1B secr inh 12.5 and HepG2 viability -41.7%.
Cc1ccc(CNc2ccc3c(c2)ncn3C(C)C)cc1 was read as TDP1 cell noCPT 13µM*, TDP1 cell CPT 11.6µM*, TGFb SMAD3 inh -25.3%, IL1B secr inh inconclusive and HepG2 viability -31.5%.
For Cc1cc(C(=O)NCc2ccc(Cl)cc2)c2c(C)nn(-c3ccccc3)c2n1 the results were TDP1 inh -2.8%, TDP1 cell noCPT -16.5%, TDP1 cell CPT -2.3%, TGFb SMAD3 inh -0.3% and HepG2 viability -5.8%.
